Results reported in PubChem BioAssay (Tox21).
“And” between values parts separate entries of the source, which are not always exact repeats. Identical values can stand only once. Inconclusive results are not listed. A call without a number means that no potency is given here. Some structures have more than one record in an assay (separate samples or runs), and their calls can disagree. The source made the active and inactive calls. Unless noted, calls come from the whole dose curve; as a rule, active = well fitted curve in the direction sought with a large enough effect in the repeat runs; inconclusive = weak or mixed curves; inactive = no such curve, though single readings can be large; an effect the other way counts as inactive or inconclusive.

Columns and labels:
[1] = target: Thyrotropin receptor (Homo sapiens) (UniProt P16473); assay: qHTS assay to identify small molecule antagonists of the thyroid stimulating hormone receptor (TSHR) signaling pathway (AID 1259385; calls by dose curve; note: nearly all actives have a fitted effect of over 20% in size)
How it was run: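 TSHR-HEK293 cells were plated and held 18 h at 37C/5% CO2, then given compound plus Ro20-1724 and stimulated with TSH at 1.5 ng/mL final. After 30 min at room temperature, cAMP was detected with cAMP-d2/anti-cAMP-cryptate (1 h) by fluorescence.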

[2] = qHTS assay to identify small molecule agonists of the estrogen receptor alpha (ER-alpha) signaling pathway in the presence of an antagonist - cell viability counter screen (AID 1259386);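 note: series mostly up to about 92 µM; cells exposed to compounds for 22 h at 37 °C before the viability read; nearly all actives have a fitted effect of over 30% in size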
How it was run: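 Steps: 5-day stripped-FBS culture; seed and incubate 24hr; add ICI-182,780 (10.0nM final); pin 15-point compound titration; incubate 22hr at 37C; add CellTiter-Fluor at 21hr; read fluorescence.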

[3] = target: Progesterone receptor (Homo sapiens) (UniProt P06401); assay: qHTS assay to identify small molecule agonists of the progesterone receptor (PR) signaling pathway (AID 1346784; calls by dose curve; note: nearly all actives have a fitted effect of over 30% in size; note: potency is the fitted concentration of half-maximal effect)
How it was run: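 PR-UAS-bla HEK 293T cells (beta-lactamase reporter under UAS) in 2% charcoal-stripped FBS, dosed with 23 nL compound after 6 hr, incubated 16hr at 37C. LiveBLAzer B/G FRET substrate added, fluorescence read after 2 hours.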

[4] = target: Progesterone receptor (Homo sapiens) (UniProt P06401); assay: qHTS assay to identify small molecule antagonists of the progesterone receptor (PR) signaling pathway (AID 1346795; active = well fitted inhibition curve with a large enough effect in the signal ratio in the repeat runs, not every such curve was filed as active; the % refers to the signal ratio; note: potency is the fitted concentration of half-maximal effect)
How it was run: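 PR-UAS-bla HEK293T cells with beta-lactamase reporter under UAS control, in 2% charcoal-stripped FBS, treated with compounds plus 1 nM promegestone (R5020, final) for 16 hr at 37C. Read-out: FRET beta-lactamase substrate fluorescence after 2 hr at room temperature.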

[5] = qHTS assay to identify small molecule antagonists of the progesterone receptor (PR) signaling pathway - cell viability counter screen (AID 1346798); note: series mostly up to about 92 µM; nearly all actives have a fitted effect of over 50% in size
How it was run: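 PR-UAS-bla HEK293T cells, 3,000/well in 2% charcoal-stripped FBS medium, dosed with compounds plus R5020 agonist and incubated 16 h at 37C. Viability then measured in the same wells by CellTiter-Glo luminescence after 30 min at RT.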

[6] = qHTS assay to identify small molecule agonists of the progesterone receptor (PR) signaling pathway - cell viability counter screen (AID 1346799; calls by dose curve; note: nearly all actives have a fitted effect of over 45% in size)
How it was run: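 Counter screen in the PR-UAS-bla HEK293T wells (2% charcoal-stripped FBS, 16 h compound exposure at 37 C) after the bla read. CellTiter-Glo added, 30 min at room temperature, luminescence read as cell viability.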

[7] = qHTS assay to identify small molecule antagonists of the TGF-beta/Smad signaling pathway - cell viability counter screen (AID 1346824); note: nearly all actives have a fitted effect of over 50% in size
How it was run: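 SBE-bla HEK 293T cells were plated overnight at 37 C, then given compounds in DMSO plus TGF-beta1 (added as 0.25 ng/mL solution) for 5 hr. After the bla read, CellTiter-Glo was added to the same wells and luminescence read after 30 min at room temperature.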

[8] = qHTS assay to identify small molecule agonists of the TGF-beta/Smad signaling pathway - cell viability counter screen (AID 1346829); note: top concentration of the series differs between compounds; nearly all actives have a fitted effect of over 45% in size
How it was run: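 SBE-bla HEK 293T cells plated overnight, compound exposure 5 hr at 37 C. Viability read in the same wells by CellTiter-Glo luminescence after 30 min at room temperature, following the beta-lactamase read.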

[9] = qHTS assay to identify small molecule agonists of the TGF-beta/Smad signaling pathway (AID 1346859; active = well fitted activation curve with a large enough effect in the signal ratio in the repeat runs, not every such curve was filed as active; the % refers to the signal ratio; note: series mostly up to about 77 µM)
How it was run: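 SBE-bla HEK293T cells plated overnight, then compound exposure for 5 h at 37 C. Beta-lactamase reporter read with LiveBLAzer B/G FRET substrate after 2 h at room temperature, fluorescence at 405 nm excitation, 460/530 nm emission.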

[10] = target: Thyrotropin-releasing hormone receptor (Homo sapiens) (UniProt P34981); assay: qHTS assay to identify small molecule antagonists of the thyrotropin-releasing hormone receptor (TRHR) signaling pathway (AID 1346877; active = well fitted inhibition curve with a large enough effect in the repeat runs, not every such curve was filed as active; note: series mostly up to about 51 µM)
How it was run: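 Human TRHR in HEK293 cells; inhibition of the intracellular calcium rise triggered by 1 nM TRH was followed by fluorescence over 3 min. Compounds were run at 15 concentrations, three replicates each.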

[11] = Human pregnane X receptor (PXR) small molecule agonists, qHTS cell viability counter screen (AID 1346977); note: nearly all actives have a fitted effect of over 50% in size
How it was run: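 PXR-Luc HepG2 cells (2,000/well, 5% charcoal-stripped FBS) preincubated 5 hr, then exposed to compounds 24 hr at 37 C. Viability read in the same wells by CellTiter-Fluor fluorescence, reagent added at 23 hr, 1 hr incubation.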

[12] = Caspase-3/7 induction in HepG2 cells by small molecules, qHTS assay (AID 1346978); note: nearly all actives have a fitted effect of over 15% in size
How it was run: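 Wild-type HepG2 cells (2,000/well) were settled 5 h at 37 C, 5% CO2, then exposed to compounds in DMSO for 17 h. Caspase-3/7 activity was read by luminescence 30 min after adding Caspase-Glo 3/7 reagent at room temperature.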

[13] = Caspase-3/7 induction in CHO-K1 cells by small molecules, qHTS cell viability counter screen (AID 1346979); note: nearly all actives have a fitted effect of over 35% in size
How it was run: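 Wild-type CHO-K1 cells (1,500/well) treated with compound after 5 h plating; after 16 h at 37C, viability read as CellTiter-Fluor fluorescence following 1 h reagent incubation, in the same wells as the caspase read.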

[14] = Caspase-3/7 induction in CHO-K1 cells by small molecules, qHTS assay (AID 1346980); note: nearly all actives have a fitted effect of over 15% in size; note: potency is the fitted concentration of half-maximal effect
How it was run: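 Wild-type cells were seeded at 1,500 per well and settled 5 hr at 37 C, 5% CO2, then exposed to DMSO-dissolved compounds for 17 hr. Caspase-Glo 3/7 reagent was added, and luminescence was read after 30min at room temperature.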

[15] = Caspase-3/7 induction in HepG2 cells by small molecules, qHTS cell viability counter screen (AID 1346981); note: series mostly up to about 92 µM; nearly all actives have a fitted effect of over 30% in size
How it was run: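 The parent HepG2 line is plated at 2,000 cells per well and rested 5 hr before compound pinning from DMSO stocks. Following a 16-hr treatment at 37 C, a fluorogenic live-cell substrate (CellTiter-Fluor) reports viability after 1 hr.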

[16] = target: Nuclear receptor subfamily 1 group I member 2 (Homo sapiens) (UniProt O75469); assay: Human pregnane X receptor (PXR) small molecule agonists, qHTS assay (AID 1346982); note: nearly all actives have a fitted effect of over 35% in size; note: potency is the fitted concentration of half-maximal effect
How it was run: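 After plating in 5% charcoal-stripped FBS and a 5 hr rest, PXR-Luc HepG2 cells received compounds in DMSO. Following 24 hr at 37 C, ONE-Glo was added and light output read.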

[17] = target: Thyrotropin-releasing hormone receptor (Homo sapiens) (UniProt P34981); assay: qHTS assay to identify small molecule agonists of the thyrotropin-releasing hormone receptor (TRHR) signaling pathway (AID 1346891; calls by dose curve; note: series mostly up to about 58 µM)
How it was run: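 HEK293 cells expressing TRHR plated 18 h at 37 C/5% CO2, calcium dye-loaded 2 h at 37 C, then compound added (agonist mode); kinetic calcium fluorescence read 3 min at 1 s intervals; 15 concentrations in triplicate.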

[18] = target: Nuclear receptor subfamily 1 group I member 2 (Rattus norvegicus) (UniProt Q9R1A7); assay: Rat pregnane X receptor (rPXR) activation by small molecules, qHTS assay (AID 1346983); conditions: rPXR luciferase reporter cells, One-Glo luminescence, 24 h; max activation: stronger effect = higher value; note: nearly all actives have a fitted effect of over 20% in size
How it was run: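 Cell-based rPXR luciferase reporter assay, 2,000 cells per well, rested 5hr at 37 C before compound addition in DMSO, then 24 hr at 37 C. One-Glo reagent was added and luminescence read after 30 min at room temperature.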

[19] = target: Nuclear receptor subfamily 1 group I member 2 (Homo sapiens) (UniProt O75469); assay: CYP3A4 induction through human pregnane X receptor (PXR) by small molecules, qHTS assay (AID 1346984); note: nearly all actives have a fitted effect of over 40% in size
How it was run: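 Human PXR activation is tracked via CYP3A4 promoter-luciferase in DPX-2 (HepG2) cells. Compounds treat cells for 24hr at 37C, and luminescence is read after One-Glo.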

[20] = target: Nuclear receptor subfamily 1 group I member 2 (Homo sapiens) (UniProt O75469); assay: Human pregnane X receptor (PXR) activation by small molecules, qHTS assay (AID 1346985); note: nearly all actives have a fitted effect of over 40% in size
How it was run: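 DPX-2 cells (HepG2 co-transfected with a PXR response element and a CYP3A4-promoter luciferase construct) were seeded at 2,000 per well, rested 5 hr at 37C, then exposed to DMSO-dissolved compounds for 24 hr. Activation was read as luciferase luminescence.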

Chain of Thyrotropin receptor (Homo sapiens) (P16473 whole entry, looked up): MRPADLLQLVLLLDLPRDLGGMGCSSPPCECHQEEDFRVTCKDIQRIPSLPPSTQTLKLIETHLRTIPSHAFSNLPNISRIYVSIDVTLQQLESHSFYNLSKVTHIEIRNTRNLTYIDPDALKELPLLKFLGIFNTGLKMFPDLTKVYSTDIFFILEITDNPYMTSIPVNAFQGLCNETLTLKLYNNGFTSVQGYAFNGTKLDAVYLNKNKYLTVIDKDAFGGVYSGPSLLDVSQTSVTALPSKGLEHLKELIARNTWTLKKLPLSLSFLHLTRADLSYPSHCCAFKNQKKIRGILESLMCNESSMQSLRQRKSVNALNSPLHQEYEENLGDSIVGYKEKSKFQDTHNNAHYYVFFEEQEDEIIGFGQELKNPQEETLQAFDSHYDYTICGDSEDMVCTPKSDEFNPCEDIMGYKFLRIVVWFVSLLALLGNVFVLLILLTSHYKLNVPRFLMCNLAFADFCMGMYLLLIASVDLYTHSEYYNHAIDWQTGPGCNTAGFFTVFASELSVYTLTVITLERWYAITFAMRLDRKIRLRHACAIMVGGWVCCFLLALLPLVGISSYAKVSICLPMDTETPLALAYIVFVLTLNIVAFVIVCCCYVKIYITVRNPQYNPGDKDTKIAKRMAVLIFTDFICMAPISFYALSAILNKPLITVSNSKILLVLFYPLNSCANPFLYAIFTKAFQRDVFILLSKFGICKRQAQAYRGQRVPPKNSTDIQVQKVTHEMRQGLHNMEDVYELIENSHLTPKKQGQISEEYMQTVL
Chain of Nuclear receptor subfamily 1 group I member 2 (Rattus norvegicus) (Q9R1A7 whole entry, looked up): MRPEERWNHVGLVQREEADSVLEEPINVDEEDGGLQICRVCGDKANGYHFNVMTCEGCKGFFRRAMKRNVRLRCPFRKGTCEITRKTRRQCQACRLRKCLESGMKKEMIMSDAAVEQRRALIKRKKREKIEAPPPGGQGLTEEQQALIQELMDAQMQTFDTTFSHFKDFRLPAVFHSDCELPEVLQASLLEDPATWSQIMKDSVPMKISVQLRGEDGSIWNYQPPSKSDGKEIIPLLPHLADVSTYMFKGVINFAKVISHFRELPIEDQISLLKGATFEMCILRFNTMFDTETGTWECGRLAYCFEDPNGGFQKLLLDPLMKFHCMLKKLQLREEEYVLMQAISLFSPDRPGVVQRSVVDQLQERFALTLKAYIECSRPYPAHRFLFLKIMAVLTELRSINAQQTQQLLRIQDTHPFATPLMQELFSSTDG
Chain of Progesterone receptor (Homo sapiens) (P06401 whole entry, looked up): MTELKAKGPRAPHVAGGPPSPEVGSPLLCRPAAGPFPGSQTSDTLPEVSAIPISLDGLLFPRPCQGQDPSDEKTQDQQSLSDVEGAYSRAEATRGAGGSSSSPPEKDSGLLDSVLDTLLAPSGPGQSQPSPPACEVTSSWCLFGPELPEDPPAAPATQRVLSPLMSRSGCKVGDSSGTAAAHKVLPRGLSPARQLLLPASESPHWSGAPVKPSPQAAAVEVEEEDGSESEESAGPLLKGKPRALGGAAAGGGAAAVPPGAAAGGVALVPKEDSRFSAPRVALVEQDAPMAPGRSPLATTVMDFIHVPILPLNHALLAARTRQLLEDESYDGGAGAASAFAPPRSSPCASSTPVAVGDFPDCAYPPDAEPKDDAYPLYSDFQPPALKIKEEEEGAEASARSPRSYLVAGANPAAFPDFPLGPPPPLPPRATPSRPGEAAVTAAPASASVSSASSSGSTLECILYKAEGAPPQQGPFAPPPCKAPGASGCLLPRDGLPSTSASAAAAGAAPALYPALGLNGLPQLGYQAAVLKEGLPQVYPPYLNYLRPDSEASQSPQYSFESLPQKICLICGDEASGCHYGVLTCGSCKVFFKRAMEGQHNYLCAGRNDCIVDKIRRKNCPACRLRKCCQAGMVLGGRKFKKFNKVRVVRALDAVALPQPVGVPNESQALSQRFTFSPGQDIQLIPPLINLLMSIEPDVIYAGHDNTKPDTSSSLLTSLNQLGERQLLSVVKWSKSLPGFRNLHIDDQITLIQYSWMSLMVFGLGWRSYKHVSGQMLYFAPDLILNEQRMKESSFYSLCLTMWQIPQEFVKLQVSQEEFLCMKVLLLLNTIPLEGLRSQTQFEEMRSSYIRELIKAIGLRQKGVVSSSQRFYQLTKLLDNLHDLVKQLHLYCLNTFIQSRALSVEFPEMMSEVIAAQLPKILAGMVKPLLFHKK
Chain of Thyrotropin-releasing hormone receptor (Homo sapiens) (P34981 whole entry, looked up): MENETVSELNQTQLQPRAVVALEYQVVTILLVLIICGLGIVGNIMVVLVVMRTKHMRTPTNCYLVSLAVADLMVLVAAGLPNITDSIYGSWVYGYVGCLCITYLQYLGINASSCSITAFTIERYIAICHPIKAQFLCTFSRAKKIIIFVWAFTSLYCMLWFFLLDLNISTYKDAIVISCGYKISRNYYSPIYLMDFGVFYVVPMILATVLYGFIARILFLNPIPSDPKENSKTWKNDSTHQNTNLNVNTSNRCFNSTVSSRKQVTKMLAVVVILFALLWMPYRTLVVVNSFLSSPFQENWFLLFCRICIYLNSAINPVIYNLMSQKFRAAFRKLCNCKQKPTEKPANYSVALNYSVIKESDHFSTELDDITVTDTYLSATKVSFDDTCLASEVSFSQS
Chain of Nuclear receptor subfamily 1 group I member 2 (Homo sapiens) (O75469 whole entry, looked up): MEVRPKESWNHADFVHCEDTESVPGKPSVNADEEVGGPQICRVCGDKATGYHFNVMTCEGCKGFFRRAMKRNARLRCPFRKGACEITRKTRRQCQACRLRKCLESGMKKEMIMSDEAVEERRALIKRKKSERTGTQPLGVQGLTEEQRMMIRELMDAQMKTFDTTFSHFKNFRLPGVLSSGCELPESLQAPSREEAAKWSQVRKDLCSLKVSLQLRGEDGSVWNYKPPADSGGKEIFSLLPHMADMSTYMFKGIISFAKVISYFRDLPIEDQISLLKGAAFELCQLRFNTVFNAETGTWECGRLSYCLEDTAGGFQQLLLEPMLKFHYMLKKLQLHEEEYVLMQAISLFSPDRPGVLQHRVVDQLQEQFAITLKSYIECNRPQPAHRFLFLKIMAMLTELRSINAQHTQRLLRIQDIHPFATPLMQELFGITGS

| Structure (SMILES) | outcome [1] | Potency [2] | Potency [3] | Potency [4] | Potency [5] | Potency [6] | Potency [7] | Potency [8] | outcome [9] | outcome [10] | Potency [11] | Potency [12] | Potency [13] | Potency [14] | Potency [15] | Potency [16] | Potency [17] | max activation [18] | outcome [19] | outcome [20] |
| --- | --- | --- | --- | --- | --- | --- | --- | --- | --- | --- | --- | --- | --- | --- | --- | --- | --- | --- | --- | --- |
| C=CC(=O)OCCCCCCCC(C)C | inactive | inactive | inactive | inactive | inactive | inactive | inactive | inactive | inactive | inactive | inactive | inactive | inactive | inactive | inactive | inactive | – | – | – | – |
| O=C1O[C@H](CO)[C@@H](O)[C@H](O)[C@H]1O | inactive | inactive | inactive | inactive | inactive | inactive | inactive | inactive | inactive | inactive | inactive | – | inactive | inactive | inactive | inactive | inactive | 1.43% (inactive) | inactive | inactive |
| ClC1=C(Cl)C(Cl)(Cl)C(Cl)=C1Cl | inactive | inactive | inactive | inactive | inactive | inactive | inactive | inactive | inactive | inactive | inactive | inactive | inactive | inactive and 68.6 µM (active) | inactive | inactive | – | – | – | – |
| O=[N+]([O-])c1cccc(Cl)c1 | inactive | inactive | inactive | inactive | inactive | inactive | inactive | inactive | inactive | inactive | inactive | – | inactive | inactive | inactive | inactive | – | – | – | – |
| CCCCCCCCCCCCOCC1CO1 (centres undefined) | inactive | inactive | inactive | inactive | inactive | inactive | inactive | inactive | inactive | inactive | inactive | inactive | inactive | inactive | inactive | inactive | – | – | – | – |
| CC1(C)O[C@@H]2C[C@H]3[C@@H]4C[C@H](F)C5=CC(=O)CC[C@]5(C)[C@H]4[C@@H](O)C[C@]3(C)[C@]2(C(=O)CO)O1 | inactive | inactive | 5.4 nM (active) and 6 nM (active) | inactive | inactive | inactive | inactive | inactive | inactive | inactive | inactive | inactive | inactive | inactive | inactive | 11.9 µM (active) | inactive | – | – | inactive |
| CC(=O)[C@@]1(O)CC[C@H]2[C@@H]3CCC4=CC(=O)CC[C@]4(C)[C@H]3CC[C@@]21C | inactive | inactive | 3.35 µM (active) | inactive | inactive | – | inactive | inactive | inactive | inactive | – | inactive | inactive | inactive | inactive | – | inactive | – | – | – |
| CN(CCOc1ccc(CC2SC(=O)NC2=O)cc1)c1ccccn1 (centres undefined) | inactive | inactive | inactive | 48.3 µM (active) and inactive | inactive | inactive | inactive | inactive | inactive | – | inactive | inactive | inactive | inactive | inactive | 54.2 µM (active) and inactive | – | -1.4% (inactive) | – | inactive |
| OC[C@@H](O)[C@@H](O)[C@H](O)[C@@H](O)CO | inactive | inactive | inactive | inactive | inactive | inactive | inactive | inactive | inactive | – | inactive | inactive | inactive | inactive | inactive | inactive | – | – | – | – |
| C[C@@H](O)[C@H]1C(=O)N2C(C(=O)O)=C(S[C@@H]3CN[C@H](C(=O)N(C)C)C3)[C@H](C)[C@H]12 | inactive | inactive | inactive | inactive | inactive | inactive | inactive | inactive | inactive | – | inactive | – | inactive | inactive | inactive | inactive | – | -2.7% (inactive) | inactive | inactive |
| Cc1ccc(C(=O)O)o1 | inactive | inactive | inactive | inactive | inactive | inactive | inactive | inactive | inactive | – | inactive | inactive | inactive | inactive | inactive | inactive | – | – | – | – |
| C=C1C2CCC(C2)C1(C)C (centres undefined) | inactive | inactive | inactive | inactive | inactive | inactive | inactive | inactive | inactive | inactive | inactive | inactive | inactive | inactive | inactive | inactive | inactive | – | – | – |
| Cc1cc(O)cc(C)c1Cl | inactive | inactive | inactive | inactive | inactive | inactive | inactive | inactive | inactive | inactive | inactive | inactive | inactive | inactive | inactive | inactive | – | -1.35% (inactive) | inactive | inactive |
| O=S(=O)(Oc1ccc(Cl)cc1Cl)c1ccccc1 | inactive | inactive | inactive | 8.78 µM (active) and 12.2 µM (active) | inactive | inactive | inactive | inactive | inactive | – | inactive | inactive | inactive | inactive | inactive | 49.4 µM (active) and 54.5 µM (active) | – | – | – | – |
